# In PubChem BioAssay (NCATS):
# Records with an inconclusive call do not appear. Activity calls are given as the source filed them. Calls follow the shape of the dose curve; as a rule, active = well fitted inhibition curve with a large enough effect; inconclusive = small, poorly fitted or top-dose-only effect; inactive = flat fitted curve, though single readings scatter. Non-standard residues stand in square brackets, D forms with d. Residues, ends and D or L forms follow the SMILES beside them. *: point of attachment. Nva = CCC[C@H](N)C(=O)O; Cbz = O=C(OCc1ccccc1)*
# Test system: Zika virus NS2B-NS3 protease
# Assay: Primary screen GU AMC qHTS for Zika virus inhibitors (AID 1347154);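 also: 0% = no-inhibitor control and -100% = no-enzyme control; nearly all actives have a fitted effect of over 70% in size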
# Details: Zika NS2B-NS3 unlinked protease, AMC fluorogenic substrate; series mostly up to 54.1 µM; activity change, negative = inhibition: at the top concentration
# Summary of the method: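 Unlinked Zika NS2B hydrophilic domain/NS3 protease domain noncovalent complex (25 nM final) in 10 mM Tris-HCl pH 8.0, 0.01% Tween 20, with AMC peptide substrate. Fluorescence (ex 340, em 450 nm) change over 15 min, room temperature; percent inhibition fitted to 4-parameter Hill equation.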
row,Structure (SMILES),"activity change, negative = inhibition"
1,CC(C(C)N1CC(=O)NC(=O)C1)N1CC(=O)NC(=O)C1 (centres undefined),-7.21% (inactive)
2,O=C(C=CC#Cc1cccc(NS(=O)(=O)c2ccccc2)c1)NO,-6.43% (inactive)
3,Nc1nc2c(c(=O)[nH]1)N(C=O)[C@H](CNc1ccc(C(=O)N[C@@H](CCC(=O)O)C(=O)O)cc1)CN2,24.8% (inactive)
4,CCS(=O)(=O)Nc1ccc2[nH]c(O)c(C(=Nc3ccc(CN4CCCCC4)cc3)c3ccccc3)c2c1,1.58% (inactive)
5,CNC(=O)Nc1ccc(-c2nc(N3CC4CCC(C3)O4)c3cnn(C4CCC5(CC4)OCCO5)c3n2)cc1,-12.8% (inactive)
6,FC(F)c1nc2ccccc2n1-c1nc(N2CCOCC2)nc(N2CCOCC2)n1,5.89% (inactive)
7,CS(=O)(=O)N1CCc2c(-c3cnc(N)nc3)nc(N3CCOCC3)nc21,3.63% (inactive)
8,COC(=O)[C@@H]1[C@H]2C[C@@H]3c4[nH]c5ccccc5c4CCN3C[C@@H]2CC[C@@H]1O,-7.72% (inactive)
9,CC(C)C[C@H](NC(=O)CNC(=O)c1cc(Cl)ccc1Cl)B1OC(=O)CC(CC(=O)O)(C(=O)O)O1 (some centres undefined),2.52% (inactive)
10,C[C@@H](Oc1ccc2[nH]nc(C=Cc3cnn(CCO)c3)c2c1)c1c(Cl)cncc1Cl,-6.42% (inactive)
11,CC(C)C[C@H](NC(=O)[C@@H](NC(=O)c1cccc(-c2ccccc2)n1)[C@@H](C)O)B(O)O,-4.08% (inactive)
12,COC(=O)C=CC(=O)OC,8.58% (inactive)
13,C[C@@]12C(=O)OC(=O)[C@@]1(C)C1CCC2O1,3.55% (inactive)
14,Cc1ccc([N+](=O)[O-])cc1S(=O)(=O)N(C)N=Cc1cnc2ccc(Br)cn12,-8.17% (inactive)
15,CC(=O)NCC(=O)N1[C@H]2CC[C@H]1c1cc(Nc3ncc(C(F)(F)F)c(NC4CCC4)n3)ccc12,-0.531% (inactive)
16,COC1=C2C[C@@H](C)C[C@H](OC)[C@@H](O)[C@@H](C)C=C(C)[C@H](OC(N)=O)[C@@H](OC)C=CC=C(C)C(=O)NC(=CC1=O)C2=O,-22.6% (inactive)
17,CCC[C@@H](C=O)NC(=O)[C@H](CC(C)C)NC(=O)[C@H](CC(C)C)NC(=O)OCc1ccccc1 (Cbz-Leu-Leu-[Nva]-aldehyde),-2.86% (inactive)
18,C=CC(=O)N1CCc2ccc(-n3c(=O)ccc4cnc5ccc(-c6cnn(C)c6)cc5c43)cc21,2.74% (inactive)
19,O=S(=O)(O)CCSSCCS(=O)(=O)O,3.29% (inactive)
